Source: PubChem BioAssay (National Center for Advancing Translational Sciences (NCATS))
HT1080NT lethal: qHTS for induction of synthetic lethality in tumor cells producing 2HG: qHTS for the HT-1080-NT fibrosarcoma cell line; 1.6% of 360,000 active; HT-1080-NT fibrosarcoma viability, CellTiter-Glo ATP luminescence, 48 h; AID 686970, 2013; Potency, µM (top dose mostly 46.1 µM), inactives show top-dose activity, negative = less viability, most hits filed as cytotoxic;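 note: NT is the 2HG producing partner of a matched IDH1 knockdown line; potency is the fitted concentration of half-maximal effect; 0% = DMSO-treated cells and -100% = media-only wells without cells; nearly all actives have a fitted effect of over 55% in size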
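750 cells/well, RPMI + 5% FBS; 2 h settle, compound pin-transfer, 48 h at 37 degrees C. CellTiter-Glo 10 min RT, luminescence. Normalized to DMSO and media-only wells.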
HT1080 IDH1KD tx: qHTS for induction of synthetic lethality in tumor cells producing 2HG: qHTS for the HT-1080-IDH1KD cell line; HT-1080 IDH1 knockdown viability, ATP luminescence, 48 h; Potency, µM (top dose mostly 46.1 µM), without a hit: at the highest dose activity, negative = toxicity, usual class: cytotoxic; 2% of 360,000 active;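 note: potency is the fitted concentration of half-maximal effect; 0% = DMSO wells and -100% = cell-free medium wells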
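Cytotoxicity counter-line: IDH1KD HT-1080, 48 h, CellTiter-Glo. Curves classed by r2, magnitude and activity.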
DT40 TDP1 CPT: qHTS for Inhibitors of human tyrosyl-DNA phosphodiesterase 1 (TDP1): qHTS in cells in presence of CPT. chicken DT40 Tdp1-/-;hTDP1 cells + 20 nM CPT, ATP luminescence, 48 h. Potency, µM (series often up to 46.2 µM), without a hit: at the highest dose activity change, negative = growth inhibition, most hits filed as inhibitors. 12% of 420,000 active. AID 686979, 2013; note: potency is the fitted concentration of half-maximal effect; nearly all actives have a fitted effect of over 55% in size
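Cell growth measured by CellTiter-Glo luminescence after a minimum 48 h, 37 C compound exposure with 20 nM CPT in Tdp1-knockout DT40 cells stably expressing hTDP1, seeded 400/well; qHTS titration format.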
IL-1B inflam inh: qHTS for Inhibitors of Inflammasome Signaling: IL-1-beta AlphaLISA Primary Screen | THP-1 LPS/ATP IL-1B secretion, AlphaLISA, 16 h; hits give low values | activity change, % at 57.5 µM | 4.7% of 360,000 active; in the data active = activity change below about -50%; inconclusive = mostly about -30% to -49%
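THP-1 cells pretreated 1 hr with compounds (up to 57.5 uM final), then stimulated with LPS (250 ng/mL final) plus ATP (1.25 mM final); secreted IL-1B measured by AlphaLISA after 16 hr, decreased signal indicating inhibition.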
ELG1 DNA repair: qHTS screen for small molecules that inhibit ELG1-dependent DNA repair in human embryonic kidney (HEK293T) cells expressing luciferase-tagged ELG1. 2.3% of 330,000 active. AID 504467, 2011. Potency, µM (series often up to 46.1 µM), for inactives: at the highest dose activity change, negative = inhibition, hits mostly inhibitors. HEK293T ELG1-luciferase reporter, luminescence, 16 h; DNA damage induced by 5-fluorouridine; note: potency is the fitted concentration of half-maximal effect; nearly all actives have a fitted effect of over 55% in size
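HEK293T cells expressing luciferase-tagged ELG1 (2,000/well) received 5-Fluorouridine plus compound or DMSO for 16 hr at 37 °C. Luciferase was read by ONE-Glo luminescence after 30 min at room temperature.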
DT40 TDP1 no CPT: qHTS for Inhibitors of human tyrosyl-DNA phosphodiesterase 1 (TDP1): qHTS in cells in absence of CPT; AID 686978, 2013; 15% of 420,000 active; DT40 Tdp1-/- hTDP1 cells, no CPT, ATP luminescence, 48 h; Potency, µM (highest dose often 46.2 µM), for inactives: top-dose activity change, negative = growth inhibition, most hits filed as inhibitors; note: potency is the fitted concentration of half-maximal effect; nearly all actives have a fitted effect of over 55% in size
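A cellular qHTS used chicken DT40 cells lacking endogenous Tdp1 but carrying stably transfected human TDP1. Compounds were applied without camptothecin, and cell growth kinetics were judged by ATP-dependent luminescence after ≥48 hr.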
* = called active by the depositor; ? = inconclusive; . = no result shown; [ ] = remark or other dose. Most compounds without a hit are left out; they make up all but 19% or so of the library. Unless noted, calls come from the whole dose curve; as a rule, active = well fitted curve in the direction sought with a large enough effect; inconclusive = small, poorly fitted or top-dose-only effect, or another doubt; inactive = no such curve, though single readings can be large; an effect the other way counts as inactive or inconclusive. Unless noted, % is set by controls: 0 for no effect and ±100 for the full control effect.

SMILES	HT1080NT lethal	HT1080 IDH1KD tx	DT40 TDP1 CPT	IL-1B inflam inh	ELG1 DNA repair	DT40 TDP1 no CPT
CC1(C)OC(=O)C2=C(CC(CCc3ccccc3)OC2c2ccccc2)O1 (configuration not stated)	-3%	2%	13µM*	26	.	21µM*
COc1cc(Cl)c(C)cc1NC(=O)c1cc2c(Cl)nc3ccc(C)cc3c2s1	.	.	-4%	.	.	-18%
COc1ccccc1N1CCN(C(=O)COc2cccc3ccccc23)CC1	2%	22%	23µM*	-26	?	?
CC(=O)N(C(C)=O)N1C(=O)C2C3c4ccccc4C(c4ccccc43)C2C1=O (configuration not stated)	21µM*	13µM*	?	-10	-22%	?
CN(C)c1ccc(S(=O)(=O)N2CCCCC2)cc1NC(=O)C1CSC2(C)CCC(=O)N12 (configuration not stated)	0%	0%	-25%	-27	?	26µM*
CC1=C(C(=O)Nc2ccc(F)cc2F)C2(CCN(C(C)C)CC2)OC1=O	.	.	-7%	.	.	-2%
CN(C)S(=O)(=O)c1ccc(NC(=O)COc2cccc3c2OC(C)(C)C3)cc1	2%	-2%	21µM*	-9	-25%	?
OC(COc1ccc2cc(Br)ccc2c1)CN1CCOCC1 (configuration not stated)	-27%	?	18µM*	-26	?	?
Cc1c(C)n(CCCN(C)C)c2ncnc(NC3CCCCC3)c12	-21%	?	?	-53*	13%	?
CCN1c2ccccc2-c2nc(SCC(=O)Nc3cccc(C)c3C)ncc2S1(=O)=O	.	.	?	.	.	21µM*
COc1cccc(N2CCN(S(=O)(=O)c3ccc(-c4coc(C)n4)cc3)CC2)c1	?	-1%	?	6	?	21µM*
COc1ccc2oc(C(=O)OCC(=O)Nc3ccc(C(=O)N(C)C)cc3)c(C)c2c1	20%	27%	3%	32	?	14%
C=CCn1c(=O)c2ccccc2n2c(SCC(=O)Nc3cc(C)on3)nnc12	-9%	-1%	?	-26	-8%	?
O=C(c1cccc(Cl)c1)N1CCCC(Cn2cc(C(=O)N3CCCC3)nn2)C1 (configuration not stated)	.	.	5%[9.04 µM]	.	.	-13%
Cc1cccc(OCCCSc2nc3ccccc3[nH]2)c1	-4%	-19%	?	-14	-10%	-13%
C/C(=N\Nc1nc(Cl)c(Cl)cc1Cl)c1ccc(S(=O)(=O)NCc2ccco2)cc1	-2%	-29%	?	-20	?	21µM*
Cc1ccc(C)c(Nc2cc(C)nc(-c3ccccc3O)n2)c1	?	?	6.5µM*	0	?	5.8µM*
Cc1cccn2c(=O)c(C(=O)NCc3cccc(F)c3)cnc12	.	.	-3%	.	.	?
O=C(CCN1C(=O)/C(=C/c2ccccc2Cl)SC1=S)NNC(=O)c1ccccc1O	?	?	?	32	?	?
COc1ccc(-n2c(SCC(=O)NCc3ccccc3)nc3n[nH]c(C)c3c2=N)cc1	.	.	6.5µM*	.	.	6.5µM*
CC(=O)c1ccc(S(=O)(=O)Nc2ccc(-c3ccc(N4CCCCC4)nn3)cc2)cc1	.	.	-29%	.	.	-29%
COc1ccc(C(=O)N2CCC3(CCCN(c4ccncc4)C3)CC2)cc1	.	.	?	.	.	18µM*
COC(=O)[C@@]12C[C@@H](CC(=O)N3CCN(C(=O)C4CC4)CC3)C(=O)N(Cc3ccco3)C1=CCC(C)(C)C2	19%	3%	?	1	.	?
COc1ccc(C(=O)Nc2c(-c3cccs3)c(=O)c3ccccc3n2C)cc1	-6%	-2%	23µM*	-82*	?	21µM*
Fc1ccc(-c2nc3c4ccccc4ccn3c2Cc2ccsc2)cc1	-11%	-18%	15µM*	23	.	15µM*
SMILES	HT1080NT lethal	HT1080 IDH1KD tx	DT40 TDP1 CPT	IL-1B inflam inh	ELG1 DNA repair	DT40 TDP1 no CPT
COc1ccc2c(C)cc(SCC(=O)NC3CCCC3)nc2c1	-1%	-1%	-24%	6	-4%	?
CCCOc1ccc(-c2nc(C#N)c(N3CCN(CC)CC3)o2)cc1	-8%	-1%	?	-60*	-10%	?
O=C(NC(=S)Nc1ccc(-c2ccccc2)cc1)c1ccccc1	7%	0%	-25%	-15	.	?
O=C(Nc1ccccc1-c1ccccc1)C1CCCCC1	-3%	-7%	-11%	10	2%	-5%
CCOC(=O)c1c(C)oc2c1cc(O)c1ccccc12	-5%	-7%	-18%	38	?	-17%
Cc1ccc(CNC(=O)C(=O)NCC(c2ccco2)S(=O)(=O)c2ccc(C)cc2)cc1 (configuration not stated)	.	.	-7%	.	.	-8%
Cn1c(NC(=S)Nc2ccccc2)nc2ccccc21	0%	-10%	1.6µM*	-2	?	1.6µM*
COc1ccc(Cn2c(CCC(=O)Nc3ccc(C)cc3)nc3cccnc32)cc1	-3%	-11%	?	?	?	15µM*
O=C(Nc1ccc(S(=O)(=O)N2CCOCC2)cc1)c1cc(S(=O)(=O)N2CCOCC2)ccc1Cl	-9%	-10%	18µM*	35	-19%	?
Cn1cccc1C(=O)N1CCC2(CCCN(C(=O)Nc3cccc(C#N)c3)C2)CC1	.	.	-4%	.	.	-23%
O=C(Nc1ccc(Nc2ccccc2)cc1)c1ccc(F)cc1	-21%	-16%	?	-10	?	21µM*
Cc1ccc(C)n1-c1ccc(N(C)C)cc1	-24%	-16%	?	?	?	29µM*
